Beta cell apopt: beta cell apoptosis inhibition | INS-1E cytokine-induced death, ATP luminescence, 48 h; percent of positive-control rescue, neutral wells zero | protection from apoptosis, % (concentration not given with the values) | 300,000 tested, 0.8% active;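 active means Every replicate reaches about 75%, or at least half do and their mean reaches it too, limit read from the data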;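 further: 0% = cytokine-treated negative control wells and 100% = positive control rescue; higher means more ATP so stronger rescue from cytokine killing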
697 NFkB inh: inhibitors of the PMA/ionomycin-induced NF-kB reporter in 697 B cells; 697 B-cell NF-kB luciferase reporter, 16 h; 330,000 tested, 0.33% active; inhibition, % at 4 µM; AID 435022; in the data active means inhibition above about 35%
Gli-Sufu antag: Gli-Sufu pathway antagonism | Sufu-KO-LIGHT fibroblasts, Gli luciferase reporter luminescence | AID 588413 | 340,000 tested, 0.74% active | inhibition, % at 5 µM;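 active means inhibition above about 55%, limit read from the data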;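 further: 0% = DMSO-treated cells and 100% = wells with medium but no cells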
Mdm2-MdmX inh: disrupts the human Mdm2-MdmX interaction. O15151+Q00987. SaOS-2 split-luciferase Mdm2/MdmX complementation, luminescence. inhibition, % at 8 µM. 330,000 tested, 3% active. AID 485346;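 active means inhibition of at least 50% at 8 µM in the primary screen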
Target sequence (O15151 whole entry, looked up): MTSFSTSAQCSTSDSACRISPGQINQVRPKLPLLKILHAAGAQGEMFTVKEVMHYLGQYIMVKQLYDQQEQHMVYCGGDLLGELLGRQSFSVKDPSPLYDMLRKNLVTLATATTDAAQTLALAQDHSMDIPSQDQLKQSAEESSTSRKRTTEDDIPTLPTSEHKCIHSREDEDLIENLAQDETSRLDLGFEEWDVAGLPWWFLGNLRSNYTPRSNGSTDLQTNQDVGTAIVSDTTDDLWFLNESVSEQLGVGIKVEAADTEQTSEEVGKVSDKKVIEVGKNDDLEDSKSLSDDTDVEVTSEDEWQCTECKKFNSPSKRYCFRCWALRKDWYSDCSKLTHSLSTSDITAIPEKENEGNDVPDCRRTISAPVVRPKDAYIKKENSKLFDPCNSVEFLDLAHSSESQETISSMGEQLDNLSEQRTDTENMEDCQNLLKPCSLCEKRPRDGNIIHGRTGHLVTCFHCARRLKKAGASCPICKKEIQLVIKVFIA
Target sequence (Q00987 whole entry, looked up): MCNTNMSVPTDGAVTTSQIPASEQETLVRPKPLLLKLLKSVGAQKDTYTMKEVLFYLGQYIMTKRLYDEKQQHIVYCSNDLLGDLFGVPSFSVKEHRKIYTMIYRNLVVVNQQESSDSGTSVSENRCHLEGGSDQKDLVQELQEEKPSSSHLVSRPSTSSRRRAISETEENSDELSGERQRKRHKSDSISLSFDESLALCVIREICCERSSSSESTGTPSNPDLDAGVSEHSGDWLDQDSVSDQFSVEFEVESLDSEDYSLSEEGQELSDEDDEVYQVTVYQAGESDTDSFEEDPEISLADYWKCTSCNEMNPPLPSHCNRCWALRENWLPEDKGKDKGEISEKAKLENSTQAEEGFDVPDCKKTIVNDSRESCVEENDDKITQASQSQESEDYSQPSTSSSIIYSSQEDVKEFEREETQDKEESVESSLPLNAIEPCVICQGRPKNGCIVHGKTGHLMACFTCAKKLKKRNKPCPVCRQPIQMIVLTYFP
Jurkat NFkB inh: lowers PMA/ionomycin-induced NF-kB signal in Jurkat cells; AID 435003; inhibition, % at 4 µM; PMA/ionomycin-induced NF-kB luciferase reporter, luminescence; 330,000 tested, 0.53% active; in the data active means inhibition above about 50%
Mdm2 MdmX conf: confirmation of human Mdm2/MdmX interaction inhibitors; 10,000 tested, 55% active; Mdm2-MdmX binding, luminescent assay; shares compounds with Mdm2-MdmX inh; inhibition, % at 8 µM; AID 489028; in the data active means inhibition above about 40%
Full FLuc ctr: counter-screen for Mdm2/MdmX inhibitors: full-length luciferase. shares compounds with Mdm2-MdmX inh. SaOS-2 full-length luciferase counterscreen, luminescence. inhibition, % at 8 µM. 6,200 tested, 77% active. AID 504607;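 active means mean inhibition at 8 µM reaching about 37%, which flags the compound as non-specific, limit read from the data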;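 further: p53-null SaOS-2 cells with luciferase driven by a doxycycline-inducible promoter; compound on cells about two nights before reading with doxycycline added after day one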
Active calls of the source: *; . = not tested or not shown. Rows were chosen to be rich in hits. Some 4% of all compounds tested hit in one or more screens of this group.

SMILES	Beta cell apopt	697 NFkB inh	Gli-Sufu antag	Mdm2-MdmX inh	Jurkat NFkB inh	Mdm2 MdmX conf	Full FLuc ctr
Cc1ccc(N(CC(=O)Nc2cc(Cl)ccc2Oc2ccccc2)S(C)(=O)=O)cc1C	-2	10	0	52*	-9	2	.
COc1ccccc1C(=O)Nc1ccccc1SC(=O)c1ccccc1OC	29	-95	43	63*	-27	40	90*
OCCN1CCN(c2ncnc3ccc(Br)cc23)CC1	.	-14	-6	51*	27	60*	45*
CCn1cc(C(=O)NCCCN2CC(C)CC(C)C2)c(=O)c2cc(S(=O)(=O)N(C)C3CCCCC3)ccc21 (centres undefined)	12	-39	36	52*	33	37	60*
COc1ccc(N2CCN(S(=O)(=O)c3ccc(-c4cc(C)no4)s3)CC2)cc1	-3	-24	-14	9	-5	.	.
O=C(N/N=C/c1ccccn1)c1cc(-c2ccc(Cl)cc2)nc2ccccc12	43	-67	89*	76*	38	35	.
CN1CCN(CCNC(=O)c2ccc3nc(-c4ccc(F)cc4)c(-c4ccc(F)cc4)nc3c2)CC1	2	-7	16	54*	-18	29	.
C#CCn1c(=NC(=O)c2ccc(S(=O)(=O)N3CCc4ccccc4C3)cc2)sc2cc(S(N)(=O)=O)ccc21	104*	-26	0	86*	6	55*	23
Oc1c(C(c2ccc(Cl)cc2)N2CCCC2)cc(Cl)c2cccnc12 (centres undefined)	16	-23	21	80*	0	72*	33
CCN1C(=O)c2cccc3c(S(=O)(=O)Nc4ccccc4OC)ccc1c23	1	16	43	56*	5	43*	79*
Cc1ccc(NC(=O)c2cc(CC(C)C)nc3ccccc23)cc1	-3	-135	-14	82*	5	84*	55*
COc1ccc(N(CC(=O)NCCSc2ccccn2)S(=O)(=O)c2ccc(C)cc2)cc1OC	-2	-11	27	10	-14	.	.
c1ccc(-n2ncc3c(N4CCCCC4)ncnc32)cc1	-2	-144	-17	51*	-57	53*	160*
Cc1ccccc1OCc1nc2ccccc2c(=O)n1/N=C/c1cn[nH]c1-c1ccccc1	0	-46	-8	14	-18	.	.
COc1cccc2cc(C(=O)Nc3ccccc3Cl)/c(=N/NS(=O)(=O)c3ccccc3)oc12	2	20	-5	43	18	.	.
CCC1(c2ccc(F)cc2)NC(=O)N(CC(=O)Nc2ccc(N3CCCCC3)cc2)C1=O (centres undefined)	9	-2	1	-2	-16	.	.
CC(C)C(NC(=O)c1ccco1)C(=O)OCC(=O)Nc1ccc(C(N)=O)cc1 (centres undefined)	-3	6	0	15	0	.	.
CCC(=O)Nc1cc2c3c(c1)CCN3C(=O)CC2	-2	0	-11	9	8	.	.
CCC(=O)[C@@]1(C)[C@H](C)C[C@H]2[C@@H]3CCC4=CC(=O)C=C[C@]4(C)[C@H]3[C@@H](O)C[C@@]21C	2	-34	19	19	6	.	.
O=C(CN1C(=O)NC2(CCCCCC2)C1=O)NCCc1ccccc1	-5	12	-7	10	-2	.	.
COc1ccc(OC)c(C(=O)c2ccc(C(=O)Nc3ccc(NC(C)=O)cc3)cc2)c1	-2	-26	-3	74*	-11	29	.
Cc1ccc(Cn2ncc(Cl)c(Cl)c2=O)cc1	-14	7	10	80*	7	51*	5
CCN(CC)c1nc(C#N)cc(-c2ccc(OC)cc2)n1	22	-43	15	54*	48	65*	47*
O=C(C=Cc1ccccc1)c1c[nH]c2ccccc2c1=O	.	.	-8	.	.	.	.
c1ccc(-c2csc3ncnc(NCCN4CCOCC4)c23)cc1	4	-59	31	42	0	.	.
Cn1c(=O)oc2cc(S(=O)(=O)NCCC(=O)NCc3ccc(F)cc3)ccc21	-3	16	-11	22	6	.	.
COc1ccc(N(CC(=O)Nc2cc(Cl)ccc2C)S(=O)(=O)c2c(C)n[nH]c2C)cc1	13	-25	-6	49	45	.	.

High-throughput results: PubChem, several laboratories
